Molecules are shown by their SMILES. Unmarked numbers belong to inactive results. Some of the results follow. Activity calls are given as the source filed them.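 Rule for the calls, unless noted: active = inhibition above a limit from the primary screen, the mean over all compounds plus 3 SD (cut at about 19% in these data); inactive = the rest.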

The values below come from PubChem BioAssay.

Test [1] has as its target Sphingosine 1-phosphate receptor 4 (Homo sapiens) (UniProt O95977). As to the kind of experiment: blockers of human S1P4 signalling – cell-based, confirmation (AID 1524; in the data active = inhibition above about 30%). The note with it: S1P4-expressing cell line, antagonist mode, reporter read-out; at 4.98 µM; active compounds read high.
For test [2], the target named is Sphingosine 1-phosphate receptor 1 (Homo sapiens) (UniProt P21453). As to the kind of experiment: blockade of human S1P1 receptor – cell-based, counter-screen for S1P4 antagonist project (AID 1564; in the data active = inhibition above about 40%;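 note: receptor stimulated with S1P near its EC80; 0% = agonist stimulated wells and 100% = vehicle only wells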). The note with it: cell-based S1P1 antagonist counterscreen, at 4.98 µM, active compounds read high.
A short description of test [3]: reduced OD of T4-infected AddAB+ E. coli – absorbance, E. coli V3065, T4 phage, triplicate, AddAB inhibitor project, confirmation (AID 488942;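 active = mean inhibition above a set limit taken from the earlier primary screen, cut at about 13% in these data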;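 note: higher means less bacterial growth since AddAB block lets phage replicate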). Conditions: E. coli V3065 expressing H. pylori AddAB, at 11.9 µM, active compounds read high, T4 phage with gene 2 nonsense mutations.
Test [4] can be described thus: reduced OD of phage-infected RecBCD+ V66 E. coli – absorbance, mutant T4 phage, counter-screen for AddAB inhibitor project (AID 488955;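 active = mean inhibition above the mean of solvent-only control wells plus 3 SD, cut at about 4% in these data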;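 note: optical density read after an 18 h incubation at 37 °C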). Conditions: OD growth, at 11.9 µM, active compounds read high.
The nature of test [5]: bacterial growth inhibitors – absorbance, counter-screen for AddAB inhibitor project, confirmation (AID 488956; in the data active = inhibition above about 25%). Conditions: bacterial viability, absorbance (AddAB counterscreen); at 11.9 µM; active compounds read high.
Test [6] is described as follows: StAR promoter reporter inhibitors, counter-screen for LRH-1 inverse agonist project, cell-based, luminescence, high throughput (AID 651611; in the data active = inhibition above about 28%). Conditions: StAR promoter luciferase reporter counterscreen, at 3.6 µM, active compounds read high.
Test [7] deals with Nuclear receptor subfamily 5 group A member 2 (Homo sapiens) (UniProt O00482). As to the kind of experiment: NR5A2 activity suppression in reporter cells – cell-based, luminescence, confirmation (AID 651613; in the data active = inhibition above about 42%;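 note: HEK293T cells co-transfected with LRH-1 and StAR promoter luciferase reporter; 0% = vehicle wells and 100% = parental cells lacking receptor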). The note with it: cell-based LRH-1 luciferase reporter, inverse agonism; at 3.6 µM; active compounds read high.
Test [8] concerns the target Steroidogenic factor 1 (Homo sapiens) (UniProt Q13285). As to the kind of experiment: inverse agonism at SF1 nuclear receptor – cell-based, luminescence, high throughput, counter-screen for LRH-1 inverse agonist project (AID 651614; in the data active = inhibition above about 44%;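 note: cells cotransfected with StAR promoter reporter and SF1 expression vector; 0% = vehicle on cells with receptor and 100% = vehicle on cells lacking receptor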). Conditions: cell-based SF1 luciferase reporter, at 3.6 µM, active compounds read high.
The nature of test [9]: compounds suppressing VP16-driven luciferase signal – cell-based, luminescence, high throughput, counter-screen for LRH-1 inverse agonist project (AID 651615; in the data active = inhibition above about 33%). Conditions: Gal4-VP16 luciferase reporter cells, at 3.6 µM, active compounds read high.
Test [10] in a line: reduced OD of V66 E. coli with T4 gene 2 phage – absorbance, RecBCD inhibitor project, confirmation (AID 651982;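 active = mean inhibition over triplicates exceeding the hit threshold derived in the original primary screen, cut at about 11% in these data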). The note with it: E. coli V66 + T4 2- phage, growth OD; at 11.9 µM; active compounds read high.
The nature of test [11]: bacterial growth inhibition – absorbance, high throughput, counter-screen for RecBCD inhibitor project (AID 651983; in the data active = inhibition above about 20%;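 note: E. coli strain V66 grown with compound alone and no phage infection; 0% = bacteria with DMSO vehicle only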). The note with it: E. coli viability, absorbance (OD) growth; at 11.9 µM; active compounds read high.
Test [12] can be described thus: reduced optical density, T4-challenged addAB+ bacteria – absorbance, E. coli V3065, T4 phage, counter-screen for RecBCD inhibitor project, confirmation (AID 651984;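 active = mean inhibition above the solvent-only control wells' mean plus 3 SD, cut at about 22% in these data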;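 note: higher means less bacterial growth from phage killing when AddAB is blocked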). The note with it: E. coli expressing H. pylori AddAB + T4 phage, OD growth; at 11.9 µM; active compounds read high; gene 2 mutant T4, recBCD-deleted host.
The test system of test [13] is Fam108b (Abhd17b) serine hydrolase [Mus musculus]. Kind of test: inhibition of Fam108b (Abhd17b) hydrolase – biochemical, fluorescence polarization, triplicate, counter-screen for RBBP9 inhibitor project, confirmation (AID 1978).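 Note: 0% = median of active Fam108b wells and 100% = catalytically dead S170A mutant; inhibitors free the probe so polarization falls as inhibition rises.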 The note with it: recombinant Fam108b, FP-Rh probe fluorescence polarization; at 9.51 µM; active compounds read high.
For test [14], the target named is Bcl-2-like protein 1 (Homo sapiens) (UniProt Q07817). As to the kind of experiment: Bcl-xL BH3-peptide displacement, hit confirmation – biochemical, fluorescence polarization, counter-screen for MCL1 inhibitor project (AID 2166;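 active = inhibition above a cutoff equal to the mean inhibition of all tested compounds plus 3 SD, cut at about 30% in these data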). Conditions: GST-Bcl-xL / FITC-Bim BH3 peptide FP binding; at 10.9 µM; active compounds read high.
Test [15] has as its target Induced myeloid leukemia cell differentiation protein Mcl-1 (Homo sapiens) (UniProt Q07820). As to the kind of experiment: MCL1-BIM peptide interaction disruptors – biochemical, fluorescence polarization, triplicate, confirmation (AID 2168;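 active = inhibition above the average of all tested compounds plus 3 SD, cut at about 40% in these data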;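 note: 0% = DMSO wells and 100% = unlabeled Bim-BH3 control peptide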). Conditions: GST-MCL1 / FITC-Bim-BH3 fluorescence polarization; at 10.9 µM; active compounds read high.
The target in test [16] is Protein phosphatase methylesterase 1 (Homo sapiens) (UniProt Q9Y570). As to the kind of experiment: human PME-1 methylesterase inhibition confirmation – biochemical, fluorescence polarization, FP-Rh probe, triplicate (AID 2171;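 active = inhibition above the hit cutoff set in the earlier primary screen, cut at about 27% in these data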;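 note: 0% = enzyme with DMSO and 100% = wells lacking PME-1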). Conditions: recombinant PME-1, FP-Rh probe fluorescence polarization; at 5.9 µM; active compounds read high.
Test [17] has as its target Serine protease HTRA1 (Homo sapiens) (UniProt Q92743). Kind of test: confirming inhibition of human HTRA1 – biochemical, fluorescence polarization, confirmation (AID 540248;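 active = mean inhibition over three repeats above a set limit taken from the earlier primary screen, cut at about 37% in these data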;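 note: 0% = HTRA1 with DMSO and 100% = wells lacking HTRA1; inhibitors block probe binding so polarization drops and inhibition rises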). Conditions: recombinant HTRA1, FP-rhodamine activity-based probe, at 5.96 µM, active compounds read high.
Test [18] has as its target Toll-like receptor 9 (Homo sapiens) (UniProt Q9NR96). Kind of test: disruptors of TLR9 binding to MyD88 – cell-based, CHO, BLA complementation, fluorescence, triplicate, confirmation (AID 540250;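 active = mean inhibition across three repeats above about 21% taken from the earlier screen, limit read from the data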;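 note: blue over green emission ratio reports constitutive TLR9 MyD88 association via BLA complementation; 0% = DMSO vehicle wells and 100% = clavulanate BLA inhibitor wells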). The note with it: CCF4 FRET ratio, at 4.98 µM, active compounds read high.
The nature of test [19]: BLA reporter readout interference – cell-based, fluorescence, artefact control for TLR9-MyD88 binding inhibitor project (AID 540251;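 active = mean inhibition above a 50% cutoff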;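 note: counterscreen of TLR9-MyD88 hits on CMV-driven BLA in CHO-K1 cells; 0% = DMSO alone and 100% = clavulanate blocking BLA; higher means less blue over green ratio so more BLA blockade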). The note with it: CHO-BLA cells, CCF4 FRET ratio, at 4.98 µM, active compounds read high.
Test [20] is described as follows: CHO cell viability loss – luminescence, single concentration, cytotoxicity control for TLR9-MyD88 binding inhibitor project (AID 588336; in the data active = inhibition above about 11%). The note with it: TLR9-MyD88 CHO cells cytotoxicity, at 4.98 µM, active compounds read high.
In test [21] the target is Glutathione S-transferase omega-1 (Homo sapiens) (UniProt P78417). As to the kind of experiment: recombinant GSTO1 blockers, retest – biochemical, fluorescence polarization, triplicate, counter-screen for RBBP9 inhibitor project, confirmation (AID 2176;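 active = inhibition above the primary screen's cutoff, its mean inhibition plus 3 SD, cut at about 35% in these data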;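 note: loss of polarization as inhibitors block binding of rhodamine sulfonate ester activity probe; 0% = GSTO1 with DMSO and 100% = wells lacking GSTO1 enzyme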). Conditions: recombinant GSTO1, probe fluorescence polarization; at 5.96 µM; active compounds read high.
Test [22] deals with Photoreceptor-specific nuclear receptor (Homo sapiens) (UniProt Q9Y5X4). As to the kind of experiment: corepressor-releasing ligands of human NR2E3 – biochemical, TR-FRET, confirmation (AID 2379; in the data active = activation above about 20%). Conditions: cell-free NR2E3 corepressor release, 5 h, at 3.98 µM, active compounds read high.
The target of test [23] is Platelet-activating factor acetylhydrolase (Homo sapiens) (UniProt Q13093). Kind of test: inhibition of plasma PAF acetylhydrolase – biochemical, fluorescence polarization, human, confirmation (AID 463230;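 active = mean inhibition of the triplicate above the hit cutoff set for the earlier primary screen, cut at about 25% in these data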;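 note: 0% = enzyme with DMSO and 100% = wells lacking pPAFAH enzyme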). The note with it: recombinant pPAFAH, FP-Rh probe fluorescence polarization; at 3.39 µM; active compounds read high.
Test [24] has as its target Protein-arginine deiminase type-4 (Homo sapiens) (UniProt Q9UM07). As to the kind of experiment: protein arginine deiminase 4 blockade, retest – biochemical, fluorescence polarization, confirmation (AID 488796;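 active = mean inhibition across replicates above the hit cutoff set by the earlier primary screen, cut at about 15% in these data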;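 note: inhibitors block active-site labeling by the probe so polarization falls; 0% = PAD4 with probe and DMSO and 100% = probe without PAD4 enzyme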). The note with it: recombinant PAD4, RCA probe fluorescence polarization; at 6.36 µM; active compounds read high.
Test [25] deals with Peroxisome proliferator-activated receptor gamma (Homo sapiens) + Nuclear receptor corepressor 2 (Homo sapiens) (UniProt P37231+Q9Y618). As to the kind of experiment: agonists of PPARg-NCOR2 corepressor interaction, counter-screen for NR2E3 agonist project, biochemical, TR-FRET (AID 504787; in the data active = inhibition above about 20%;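 note: 0% = DMSO vehicle and 100% = wells without protein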). Conditions: TR-FRET PPARg-NCOR2 coregulator interaction, at 3.98 µM, active compounds read high.

Test [26] can be described thus: BSA probe fluorescence interference – biochemical, TAMRA-labeled BSA, counter-screen for TCR-CD3 interaction inhibitor project (AID 652035; in the data active = inhibition above about 23%;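 note: 0% = buffer low control and 100% = reference high control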). The note with it: TAMRA-labeled BSA probe fluorescence counterscreen; at 9.4 µM; active compounds read high.
Test [27] concerns T-cell receptor (TCR)-CD3 interaction, human. Kind of test: blockers of TCR binding to CD3 – biochemical, fluorescence, TAMRA-labeled TCR probe, confirmation (AID 652036; in the data active = inhibition above about 19%). The note with it: TAMRA-labeled TCR probe fluorescence binding assay; at 9.4 µM; active compounds read high.

Sequence of Bcl-2-like protein 1 (Homo sapiens) (Q07817 whole entry, looked up): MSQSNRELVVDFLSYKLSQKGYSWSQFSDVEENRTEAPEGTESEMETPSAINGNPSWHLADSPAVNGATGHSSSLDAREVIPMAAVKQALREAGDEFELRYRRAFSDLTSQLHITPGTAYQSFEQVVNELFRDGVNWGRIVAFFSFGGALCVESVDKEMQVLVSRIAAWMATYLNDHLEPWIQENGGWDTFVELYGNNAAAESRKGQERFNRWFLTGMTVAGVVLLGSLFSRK
Sequence of Induced myeloid leukemia cell differentiation protein Mcl-1 (Homo sapiens) (Q07820 whole entry, looked up): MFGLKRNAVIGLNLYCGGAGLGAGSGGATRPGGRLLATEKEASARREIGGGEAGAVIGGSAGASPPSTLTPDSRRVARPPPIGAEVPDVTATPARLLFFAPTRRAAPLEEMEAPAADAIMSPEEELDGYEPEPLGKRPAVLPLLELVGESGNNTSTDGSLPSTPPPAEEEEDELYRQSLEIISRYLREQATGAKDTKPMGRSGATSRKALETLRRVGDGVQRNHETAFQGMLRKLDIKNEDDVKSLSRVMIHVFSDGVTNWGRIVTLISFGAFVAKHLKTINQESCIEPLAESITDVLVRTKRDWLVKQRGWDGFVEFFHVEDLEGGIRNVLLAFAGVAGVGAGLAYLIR
Sequence of Toll-like receptor 9 (Homo sapiens) (Q9NR96 whole entry, looked up): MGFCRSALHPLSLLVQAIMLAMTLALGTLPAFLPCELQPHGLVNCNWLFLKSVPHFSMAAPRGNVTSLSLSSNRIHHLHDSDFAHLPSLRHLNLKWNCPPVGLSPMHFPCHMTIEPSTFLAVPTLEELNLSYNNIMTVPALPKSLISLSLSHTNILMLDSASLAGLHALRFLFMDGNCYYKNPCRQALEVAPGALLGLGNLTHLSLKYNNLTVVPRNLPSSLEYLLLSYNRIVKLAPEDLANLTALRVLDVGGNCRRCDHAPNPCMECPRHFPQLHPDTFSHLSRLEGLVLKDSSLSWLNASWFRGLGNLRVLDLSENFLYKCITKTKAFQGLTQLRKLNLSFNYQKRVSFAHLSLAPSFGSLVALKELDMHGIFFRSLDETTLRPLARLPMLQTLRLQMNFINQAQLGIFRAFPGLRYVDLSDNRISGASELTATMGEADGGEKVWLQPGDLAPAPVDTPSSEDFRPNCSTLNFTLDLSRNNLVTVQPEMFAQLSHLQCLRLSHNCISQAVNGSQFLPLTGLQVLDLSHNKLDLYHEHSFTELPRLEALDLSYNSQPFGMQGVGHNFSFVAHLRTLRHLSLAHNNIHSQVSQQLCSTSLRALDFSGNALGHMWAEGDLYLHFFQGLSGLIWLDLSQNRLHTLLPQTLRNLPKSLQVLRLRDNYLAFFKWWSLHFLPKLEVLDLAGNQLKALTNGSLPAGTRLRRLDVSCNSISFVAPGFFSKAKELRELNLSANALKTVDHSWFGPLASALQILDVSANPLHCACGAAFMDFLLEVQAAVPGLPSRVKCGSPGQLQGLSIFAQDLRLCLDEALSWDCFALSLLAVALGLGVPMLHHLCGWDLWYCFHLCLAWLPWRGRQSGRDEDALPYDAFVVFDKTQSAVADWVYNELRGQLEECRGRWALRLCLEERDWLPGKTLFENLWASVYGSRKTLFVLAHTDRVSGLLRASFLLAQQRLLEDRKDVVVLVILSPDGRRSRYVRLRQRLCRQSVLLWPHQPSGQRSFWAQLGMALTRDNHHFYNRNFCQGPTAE
Sequence of Sphingosine 1-phosphate receptor 1 (Homo sapiens) (P21453 whole entry, looked up): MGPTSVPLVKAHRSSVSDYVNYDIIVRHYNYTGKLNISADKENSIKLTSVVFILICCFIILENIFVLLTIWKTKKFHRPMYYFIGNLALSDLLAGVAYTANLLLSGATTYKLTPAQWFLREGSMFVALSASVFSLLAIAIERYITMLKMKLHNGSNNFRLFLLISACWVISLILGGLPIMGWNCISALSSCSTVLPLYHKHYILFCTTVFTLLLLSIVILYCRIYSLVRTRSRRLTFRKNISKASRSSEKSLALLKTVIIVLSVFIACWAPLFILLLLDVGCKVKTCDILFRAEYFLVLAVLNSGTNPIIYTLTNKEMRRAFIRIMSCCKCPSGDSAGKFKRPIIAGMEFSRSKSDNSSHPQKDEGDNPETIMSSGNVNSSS
Sequence of Steroidogenic factor 1 (Homo sapiens) (Q13285 whole entry, looked up, the tested form may be a part): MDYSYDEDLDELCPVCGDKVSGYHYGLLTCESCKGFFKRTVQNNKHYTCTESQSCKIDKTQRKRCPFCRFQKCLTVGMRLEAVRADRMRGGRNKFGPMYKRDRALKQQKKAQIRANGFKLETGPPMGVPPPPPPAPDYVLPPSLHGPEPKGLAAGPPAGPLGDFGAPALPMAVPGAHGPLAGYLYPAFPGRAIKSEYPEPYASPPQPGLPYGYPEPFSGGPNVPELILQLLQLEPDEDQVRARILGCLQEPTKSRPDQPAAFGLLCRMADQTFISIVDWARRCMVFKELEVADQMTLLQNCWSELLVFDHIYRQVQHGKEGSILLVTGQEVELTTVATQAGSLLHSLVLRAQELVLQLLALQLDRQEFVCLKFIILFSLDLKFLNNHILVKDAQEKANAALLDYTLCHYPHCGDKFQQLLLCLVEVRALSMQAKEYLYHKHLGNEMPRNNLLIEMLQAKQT
Sequence of Protein-arginine deiminase type-4 (Homo sapiens) (Q9UM07 whole entry, looked up): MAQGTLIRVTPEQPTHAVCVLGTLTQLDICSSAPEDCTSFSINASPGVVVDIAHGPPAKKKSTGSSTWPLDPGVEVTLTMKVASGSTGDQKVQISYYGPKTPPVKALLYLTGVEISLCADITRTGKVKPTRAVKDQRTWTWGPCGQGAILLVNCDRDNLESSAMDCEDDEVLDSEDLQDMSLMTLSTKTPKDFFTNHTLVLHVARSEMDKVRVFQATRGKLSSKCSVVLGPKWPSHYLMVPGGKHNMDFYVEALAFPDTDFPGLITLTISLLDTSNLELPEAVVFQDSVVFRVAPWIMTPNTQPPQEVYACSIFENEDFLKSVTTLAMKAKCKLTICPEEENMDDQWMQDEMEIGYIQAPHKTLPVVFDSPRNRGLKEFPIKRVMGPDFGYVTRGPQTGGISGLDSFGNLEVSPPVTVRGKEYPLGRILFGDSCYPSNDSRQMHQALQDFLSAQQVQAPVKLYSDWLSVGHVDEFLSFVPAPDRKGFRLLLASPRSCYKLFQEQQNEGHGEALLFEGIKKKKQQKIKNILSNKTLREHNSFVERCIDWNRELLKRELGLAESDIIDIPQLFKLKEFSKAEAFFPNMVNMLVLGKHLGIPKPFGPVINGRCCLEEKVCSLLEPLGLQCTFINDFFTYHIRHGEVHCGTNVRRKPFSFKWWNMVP
Sequence of Sphingosine 1-phosphate receptor 4 (Homo sapiens) (O95977 whole entry, looked up): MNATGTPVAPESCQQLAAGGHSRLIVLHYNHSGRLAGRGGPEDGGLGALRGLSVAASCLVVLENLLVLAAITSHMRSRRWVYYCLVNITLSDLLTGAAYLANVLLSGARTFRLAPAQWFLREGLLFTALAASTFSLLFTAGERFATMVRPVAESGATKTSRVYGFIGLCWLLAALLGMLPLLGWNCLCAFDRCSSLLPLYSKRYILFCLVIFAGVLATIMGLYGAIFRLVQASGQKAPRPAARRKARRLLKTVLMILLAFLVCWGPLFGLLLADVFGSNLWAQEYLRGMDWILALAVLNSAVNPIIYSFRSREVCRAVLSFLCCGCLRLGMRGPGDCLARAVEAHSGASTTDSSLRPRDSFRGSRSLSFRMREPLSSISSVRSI
Sequence of Photoreceptor-specific nuclear receptor (Homo sapiens) (Q9Y5X4 whole entry, looked up): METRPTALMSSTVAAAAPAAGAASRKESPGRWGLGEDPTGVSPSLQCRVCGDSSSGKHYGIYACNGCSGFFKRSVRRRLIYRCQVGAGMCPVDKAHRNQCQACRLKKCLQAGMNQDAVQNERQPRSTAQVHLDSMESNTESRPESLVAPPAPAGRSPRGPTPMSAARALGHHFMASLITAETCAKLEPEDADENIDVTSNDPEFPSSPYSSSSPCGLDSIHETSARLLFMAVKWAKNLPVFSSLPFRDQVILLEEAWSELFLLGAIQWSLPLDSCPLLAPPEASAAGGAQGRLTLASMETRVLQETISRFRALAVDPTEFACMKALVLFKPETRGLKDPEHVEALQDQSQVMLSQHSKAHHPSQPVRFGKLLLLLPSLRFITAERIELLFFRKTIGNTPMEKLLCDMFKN
Sequence of Glutathione S-transferase omega-1 (Homo sapiens) (P78417 whole entry, looked up): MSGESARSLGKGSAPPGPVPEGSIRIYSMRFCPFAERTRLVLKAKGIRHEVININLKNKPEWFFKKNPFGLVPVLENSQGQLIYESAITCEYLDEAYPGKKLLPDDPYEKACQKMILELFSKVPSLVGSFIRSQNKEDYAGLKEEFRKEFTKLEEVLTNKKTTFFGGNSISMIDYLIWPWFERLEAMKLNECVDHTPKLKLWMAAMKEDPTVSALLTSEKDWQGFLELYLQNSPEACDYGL
Sequence of Platelet-activating factor acetylhydrolase (Homo sapiens) (Q13093 whole entry, looked up): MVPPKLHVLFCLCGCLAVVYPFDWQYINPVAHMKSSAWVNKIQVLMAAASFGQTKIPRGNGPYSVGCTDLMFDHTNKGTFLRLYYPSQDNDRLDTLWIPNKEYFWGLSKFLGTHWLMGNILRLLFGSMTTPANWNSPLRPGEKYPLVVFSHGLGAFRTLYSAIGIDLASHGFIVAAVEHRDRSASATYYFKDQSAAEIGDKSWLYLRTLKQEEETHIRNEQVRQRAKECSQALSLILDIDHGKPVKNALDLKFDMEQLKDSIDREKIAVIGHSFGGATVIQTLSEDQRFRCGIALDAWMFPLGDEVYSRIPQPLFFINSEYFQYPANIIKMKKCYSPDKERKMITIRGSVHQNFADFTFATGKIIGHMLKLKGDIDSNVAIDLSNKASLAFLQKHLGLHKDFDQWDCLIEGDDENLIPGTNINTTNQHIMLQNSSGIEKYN

Take `Cc1cccc(NC(=O)c2ccc([N+](=O)[O-])o2)c1`: the inhibition in test [1] was 79% (active); in [2] it was 20.2%; in [3], 98% (active); in [4], 11.9% (active); in test [5] it was 34.5% (active); in test [6], 21.1%. Also, the inhibition in test [7] is 58.8% (active); in [8] it was 57% (active); in test [9] it was -13.2%; in [10], 7.5%; in test [11], 8.19%; in test [12], 66.8% (active).
With `COc1ccc(-c2nc(CS(=O)CC(=O)NCc3ccccn3)c(C)o2)cc1` (stereo unspecified), the inhibition was 23.4% (active) in [13], 96.8% (active) in [14] and 125% (active) in test [15].
For `COc1ccc(-c2csc(NC(=O)COC(=O)Cc3ccc(Cl)cc3Cl)n2)cc1`, the inhibition in test [13] was 3.19%.
As for `Cc1ccc(C2C3=C(Nc4[nH]n(-c5ccccc5)c(=O)c42)c2ccccc2C3=O)cc1` (stereo unspecified), the inhibition in [13] is 56.8% (active).
With `COc1ccc2nc(Nc3nc4cc5c(cc4s3)OCCO5)sc2c1`, in [13], the inhibition is -9.21%.
On to `COc1ccc(NS(=O)(=O)c2cc(NC(=O)CC(=O)c3ccc([N+](=O)[O-])cc3)ccc2C)cc1`, for which the inhibition is 44.3% (active) in test [13], -1.55% in test [16] and 28.7% in [17].
Turning to `Cc1cccc2cc3c(N)c(C(=O)N4CCCc5ccccc54)sc3nc12`, the inhibition in [13] is 4.65%; in [18], 15.4%; in [19] it was 12.7%; in test [20] it was 33.7% (active).
For the compound `Cc1nc(NC(=O)c2cccc(Cl)c2)sc1-c1csc(Nc2cccc(Cl)c2)n1`, the inhibition in test [13] was 9.74%.
In the case of `COCCNC(=O)Nc1ccc2nc(-c3ccco3)c(-c3ccco3)nc2c1`, the inhibition was 17.4% in test [13]; 104% (active) in test [14]; 136% (active) in test [15]; 64.7% (active) in test [21]; 33.1% (active) in test [23]; 1.02% in test [24]. The results for the inhibition in test [25], in test [26] and in test [27] were -6.1%, -14.8% and 41.6% (active), respectively. In addition, in [22], the activation (reported as inhibition) is -0.99%.
